Whole data set: some 39,000 sequences, median “fluorescence intensity (a.u.)” near 4,300, cut for the highest 2% near 39,000. The sample holds the highest values, similar sequences and a random draw of the others, so the mix is not that of the screen.

This assay has as its target T1, OsSMF1 (Oryza sativa, UniProt Q6ZLB0 1-436).
T1 sequence: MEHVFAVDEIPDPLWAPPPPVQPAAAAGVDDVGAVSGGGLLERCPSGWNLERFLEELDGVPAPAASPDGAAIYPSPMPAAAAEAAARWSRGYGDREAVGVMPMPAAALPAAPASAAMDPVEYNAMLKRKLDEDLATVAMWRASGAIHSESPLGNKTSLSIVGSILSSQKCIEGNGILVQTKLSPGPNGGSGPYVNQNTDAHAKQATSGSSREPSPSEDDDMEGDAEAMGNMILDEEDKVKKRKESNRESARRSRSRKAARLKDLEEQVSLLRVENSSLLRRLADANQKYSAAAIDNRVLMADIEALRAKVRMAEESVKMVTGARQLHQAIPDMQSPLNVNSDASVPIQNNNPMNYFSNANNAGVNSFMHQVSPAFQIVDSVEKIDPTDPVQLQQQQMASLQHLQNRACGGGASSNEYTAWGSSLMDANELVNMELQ
Description: protein-binding microarray (RPBM); PBS, 2% BSA, 51.3 ng/ul salmon testes DNA, 50 uM zinc acetate, 200 nM TF, 25 C, 1 h; high values mean tight binding. The conditions noted are these: protein: recombinant; tags: N-terminal polyhistidine and DsRed monomer fusion (pET32a); chain copies: 2; label: CyDye5-dUTP incorporated in the synthesized complementary strand; 3' TTTTT single-stranded linker to array surface; dsDNA, one strand shown. The essentials:
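Using Ni–NTA, transcription factors fused N-terminally to polyhistidine and DsRed were purified after expression in E. coli BL21-CodonPlus. These were incubated at 200 nM with a blocked, double-stranded custom Agilent array for 1 h at 25 °C in a buffer containing 50 µM zinc acetate, and the array was washed. The binding signal is per-feature fluorescence intensity (arbitrary units) on an Axon 4000B scanner.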
In the case of “CCAGGTCCCAGCCAGGGGTTTATTAGCTGATTCAAGACGTCGGAGTCACCTAGTGCAG”, the binding signal is 14900 fluorescence intensity (a.u.). The figure for “GTTCCATTGGTTTGTAATAATGAAGCCTGCCTAGTGCTTTCGGAGTCACCTAGTGCAG” is 32100 fluorescence intensity (a.u.); for “TCCATGTATATTACATCATGGGGTTATGTAACATCACTGACGGAGTCACCTAGTGCAG” it is 8280 fluorescence intensity (a.u.); for “CCAAAATCAGATATCTTAGGATTCATATCGATGTCCAACACGGAGTCACCTAGTGCAG” it is 19200 fluorescence intensity (a.u.). Then “GGTGTCACGTAAGCGCCACGTCAGCGAACCGCCCTCCAAACGGAGTCACCTAGTGCAG”, with 26600 fluorescence intensity (a.u.); and “AATCGTGCTCGATTGACCTCACTAATTCATCCCTGTAACCCGGAGTCACCTAGTGCAG”, with 25700 fluorescence intensity (a.u.). Then “ACCGATGCCATCATCCACGTCATCGTCCACGTGTCACCCACGGAGTCACCTAGTGCAG”, with 45100 fluorescence intensity (a.u.).

With “CGCTCATGAAGCTCCTTCCCTACGCGCGCTCGCCGAATCGCGGAGTCACCTAGTGCAG”, the binding signal is 44000 fluorescence intensity (a.u.). Then “TTGCCGGTACTTTGGTACGTCATCCGTGTATAAGTCGGTTCGGAGTCACCTAGTGCAG”, with 5840 fluorescence intensity (a.u.); and “AATTTCAGTACTCAGTTCATTAAATTAATTAAAGAAAGGCCGGAGTCACCTAGTGCAG”, with 51100 fluorescence intensity (a.u.); and “GCAACGGAAGAGATGAGGAGATGACTCGGATGAGCGGAAGCGGAGTCACCTAGTGCAG”, with 3180 fluorescence intensity (a.u.). Then “GTAATAATAGATTATATTCAATTAATTAATTATTTATTATCGGAGTCACCTAGTGCAG”, with 17400 fluorescence intensity (a.u.); and “ATTTGTAAACAATGTTACTATCACTTTATCAGATGAAGAACGGAGTCACCTAGTGCAG”, with 34600 fluorescence intensity (a.u.); and “CAGACCAGGGTTACTCTCCTCAACATTCTTAGCTCATAGACGGAGTCACCTAGTGCAG”, with 47700 fluorescence intensity (a.u.). The figure for “GCTTCGTGGGCCTCTCACTTGAGTCACTGGCACTCCATTCCGGAGTCACCTAGTGCAG” is 3570 fluorescence intensity (a.u.). For the sequence “TGCACGCTGCGGCGTACGTCGCGTGCGCACACGGGAATTTCGGAGTCACCTAGTGCAG”, the binding signal was 3190 fluorescence intensity (a.u.).

Regarding “GCTTTCAAAGCACTCAATTTTCCAGGTCATAACTGTTTTCCGGAGTCACCTAGTGCAG”, the binding signal is 5050 fluorescence intensity (a.u.). Take “ACATGCCGCTAGGAAATATCCCATCCGGTGCCTGTCTAGACGGAGTCACCTAGTGCAG”: the binding signal is 3150 fluorescence intensity (a.u.). The figure for “CTAGACGCCGGCGACGACGAGGGTGGTTGGGTTGTGGATACGGAGTCACCTAGTGCAG” is 3740 fluorescence intensity (a.u.); for “GCGAGCTCCTGGAGGCGGCGAGGGCGCCGGAGTTCGCGGGCGGAGTCACCTAGTGCAG” it is 37200 fluorescence intensity (a.u.); for “TAACTTCTTGCAGAAATGCCTCGTCATCGGTGACGCCGTTCGGAGTCACCTAGTGCAG” it is 4870 fluorescence intensity (a.u.). Then “GGCGCCGTGCCGTAATCCATCTCCTCCGTCGTCCAACCTCCGGAGTCACCTAGTGCAG”, with 44900 fluorescence intensity (a.u.); and “ATCAACGTATCTAAACCGGATGGAAACACGTATCTAAACACGGAGTCACCTAGTGCAG”, with 6180 fluorescence intensity (a.u.).

These data come from article PMC7819943, “Rice protein-binding microarrays: a tool to detect cis-acting elements near promoter regions in rice”.
